Assay results reported in PubChem BioAssay (EPA / NIEHS).
Activity calls are given as the source filed them. How the source made its calls: active means hit-call score of the fitted dose curve at least 0.9, where 1 is the maximum; inactive means score below 0.9.

Experiments:
[1] = ATG_CRE_CIS: Attagene CIS-FACTORIAL HepG2 Assay for human cAMP Responsive Element (CRE) binding protein 3 (AID 2282926); settings: HepG2 CRE cis-reporter, Attagene multiplexed mRNA; actives raise or lower the signal
Procedure, shortened: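 Assay format: transient reporter transfection of HepG2, 24 h treatment, total RNA isolation with DNase I step. Reporter abundance read by fluorescence after PCR and capillary separation; DMSO-normalised gain or loss fitting.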

[2] = target: CCAAT/enhancer-binding protein beta (Homo sapiens) (UniProt P17676); assay: ATG_C_EBP_CIS: Attagene CIS-FACTORIAL HepG2 Assay for human CCAAT/Enhancer Binding Protein (C/EBP) beta (AID 2282927); settings: HepG2 Attagene cis-factorial transcription factor reporter; actives raise or lower the signal
Procedure, shortened: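 RT-PCR/capillary electrophoresis fluorescence of reporter mRNA, 24 h post-dose, in HepG2 cells carrying transfected cis-promoter reporter units. Bidirectional curve fitting against DMSO baseline captures gain or loss of signal.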

[3] = ATG_CMV_CIS: Attagene CIS-FACTORIAL HepG2 Assay for human CMV (Internal Marker) (AID 2282928); settings: HepG2 CMV promoter reporter, transcription factor profiling; actives raise or lower the signal;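 further: endpoint acts as a background internal control marker rather than a target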
Procedure, shortened: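 Fluorescence intensity of RT-PCR-derived reporter fragments, resolved by capillary electrophoresis, gives the signal. HepG2 liver cells bearing transfected cis-element reporters were treated 24 h; activity in either direction was fit relative to DMSO-treated controls.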

[4] = ATG_DR4_LXR_CIS: Attagene CIS-FACTORIAL HepG2 Assay for human Liver X Receptor (LXR), DR4 submotif (AID 2282929); settings: HepG2 Attagene DR4 cis-reporter, mRNA transcription; actives raise or lower the signal
Procedure, shortened: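 Cells were transfected with multiple reporter transcription units, exposed to chemicals for 24 hours, then lysed for RNA. Reporter mRNA induction was measured by RT-PCR with capillary electrophoresis detection and fitted in both directions relative to DMSO.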

[5] = ATG_AP_1_CIS: Attagene CIS-FACTORIAL HepG2 Assay for human Activator Protein 1 (AP-1) (AID 2282931); settings: HepG2 Attagene cis-factorial AP-1 reporter mRNA; actives raise or lower the signal
Procedure, shortened: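 Endogenous transcription-factor activity in human HepG2 liver cells is read through a cis-promoter reporter transcript, sampled 24 h after dosing. Detection uses RT-PCR with capillary electrophoresis; values come from bidirectional fitting relative to DMSO.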

[6] = ATG_AP_2_CIS: Attagene CIS-FACTORIAL HepG2 Assay for human Activator Protein 2 (AP-2) (AID 2282932); settings: HepG2 AP-2 cis-reporter, Attagene transcription factor profiling; actives raise or lower the signal
Procedure, shortened: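 Cells (HepG2) transfected with promoter-driven reporter constructs, treated 24 h. Total RNA reverse-transcribed, reporter cDNA PCR-amplified, FAM-labelled by primer extension, digested, resolved by capillary electrophoresis. Activity fitted both directions versus DMSO.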

[7] = ATG_BRE_CIS: Attagene CIS-FACTORIAL HepG2 Assay for human Bone Morphogenetic Protein (BMP) Response Element (BRE) (AID 2282933); settings: HepG2 BMP response element reporter, Attagene transcription factor profiling; actives raise or lower the signal
Procedure, shortened: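 Transient MRTU transfection of human HepG2 liver cells; 24 h compound treatment; total RNA isolated, reverse-transcribed, PCR-amplified, 6-FAM labelled, HpaI-cut, capillary electrophoresis. DMSO = negative control/baseline, bidirectional fit.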

[8] = target: Retinoic acid receptor alpha (Homo sapiens) (UniProt P10276); assay: ATG_DR5_RAR_CIS: Attagene CIS-FACTORIAL HepG2 Assay for human Retinoic Acid Receptor Alpha (RARE), DR5 submotif (AID 2282934); settings: HepG2 Attagene cis-factorial RARE DR5 reporter, mRNA; actives raise or lower the signal
Procedure, shortened: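 HepG2 cells transiently transfected with multiplexed reporter units under cis (DR5 RARE) promoters, so endogenous transcription factor activity is measured. After 24 h compound exposure, reporter mRNA is quantified by RT-PCR with fluorescent labelling and capillary electrophoresis; bidirectional fitting versus DMSO.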

[9] = target: Transcription factor E2F1 (Homo sapiens) (UniProt Q01094); assay: ATG_E2F_CIS: Attagene CIS-FACTORIAL HepG2 Assay for human E2F Transcription Factor 1 (AID 2282935); settings: HepG2 Attagene cis-reporter, E2F reporter RNA transcripts; actives raise or lower the signal
Procedure, shortened: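 First, HepG2 cells were transfected with reporter transcription units. Next, they were dosed for 24 h. Then RNA was isolated, converted to cDNA, PCR-amplified, FAM-labeled, HpaI-digested and analyzed by capillary electrophoresis.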

[10] = ATG_E_Box_CIS: Attagene CIS-FACTORIAL HepG2 Assay for human Enhancer Box (E-box) (AID 2282936); settings: HepG2 E-box cis-reporter transcription, actives raise or lower the signal
Procedure, shortened: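 Endogenous transcription factor activity was sensed in human HepG2 liver cells through transfected cis-promoter reporter units. After 24 h of dosing, total RNA was reverse-transcribed and reporter cDNA resolved by capillary electrophoresis.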

[11] = ATG_M_61_CIS: Attagene CIS-FACTORIAL HepG2 Assay for M61 Transcription Factor (Internal Marker) (AID 2282937); settings: HepG2 Attagene CIS-FACTORIAL M61 internal marker reporter; actives raise or lower the signal
Procedure, shortened: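 Cells were transfected with reporter units under cis-regulatory promoters, treated with chemicals for 24 h, then lysed for RNA. Reporter transcripts were quantified by RT-PCR and capillary electrophoresis, and activity was fitted bidirectionally against DMSO.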

[12] = ATG_EGR_CIS: Attagene CIS-FACTORIAL HepG2 Assay for human Early Growth Response 1 (EGR1) (AID 2282938); settings: HepG2 Attagene CIS-FACTORIAL EGR reporter mRNA; actives raise or lower the signal
Procedure, shortened: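 Endogenous TF activity in HepG2 liver cells was gauged through cis-promoter reporter constructs transiently transfected. After 24 h dosing, reporter mRNA was quantified by RT-PCR and capillary electrophoresis, and curves fitted in both directions versus DMSO.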

[13] = ATG_M_19_CIS: Attagene CIS-FACTORIAL HepG2 Assay for M19 Transcription Factor (Internal Marker) (AID 2282939); settings: HepG2 Attagene CIS-FACTORIAL M19 internal marker reporter; actives raise or lower the signal
Procedure, shortened: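 Transfect HepG2 with MRTU reporter library → dose chemical, 24 h → isolate total RNA, reverse-transcribe with oligo(dT) → PCR, 6-FAM label, HpaI cut (2 h, 37 C) → capillary electrophoresis. Bidirectional fit vs DMSO.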

[14] = ATG_Ets_CIS: Attagene CIS-FACTORIAL HepG2 Assay for human Erythroblast Transformation Specific (ETS) (AID 2282941); settings: HepG2 ETS cis-reporter transcription, actives raise or lower the signal
Procedure, shortened: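 Multiplexed reporter transcript profiling: HepG2, 24 h treatment, total RNA to cDNA, PCR, 6-FAM labelling, HpaI cut, capillary electrophoresis. Gain- or loss-of-signal fitted against DMSO.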

[15] = target: Hepatocyte nuclear factor 3-beta (Homo sapiens) (UniProt Q9Y261); assay: ATG_FoxA2_CIS: Attagene CIS-FACTORIAL HepG2 Assay for human Forkhead box A2 (FOXA2) (AID 2282942); settings: HepG2 cis-reporter transcription factor activity, 24 h; actives raise or lower the signal
Procedure, shortened: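 Endogenous transcription factor activity was read in HepG2 cells carrying transiently transfected cis-promoter reporter units. After 24 h dosing, reporter mRNA was quantified by RT-PCR and capillary electrophoresis, and values fitted bidirectionally versus DMSO.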

[16] = ATG_FoxO_CIS: Attagene CIS-FACTORIAL HepG2 Assay for human Forkhead box O (FoxO) (AID 2282943); settings: HepG2 Attagene cis-reporter, FoxO element, mRNA; actives raise or lower the signal
Procedure, shortened: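 HepG2 cells transiently transfected with cis-promoter-driven multiple reporter transcription units; 24 h after chemical dosing, reporter mRNA quantified by RT-PCR, fluorescent primer extension, HpaI digestion and capillary electrophoresis. Bidirectional fitting versus DMSO baseline.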

[17] = ATG_GATA_CIS: Attagene CIS-FACTORIAL HepG2 Assay for human GATA Binding Protein (AID 2282944); settings: HepG2 GATA cis-element reporter, Attagene multiplex mRNA; actives raise or lower the signal
Procedure, shortened: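 Transient MRTU transfection, HepG2, 24 h compound exposure. Total RNA → oligo(dT) RT → PCR → 6-FAM primer extension → HpaI cut → CE. Bidirectional fit vs DMSO.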

[18] = ATG_GLI_CIS: Attagene CIS-FACTORIAL HepG2 Assay for human Zinc Finger Protein GLI1 (AID 2282945); settings: HepG2, Attagene cis-factorial reporter mRNA, GLI element; actives raise or lower the signal
Procedure, shortened: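 HepG2 cells transiently transfected with cis-promoter multiplexed reporter units report endogenous transcription factor activity. After 24 h chemical exposure, reporter mRNA was quantified by RT-PCR, 6-FAM labelling, HpaI digestion and capillary electrophoresis, with bidirectional fitting against DMSO.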

[19] = ATG_ERE_CIS: Attagene CIS-FACTORIAL HepG2 Assay for Estrogen Response Element (ERE) (AID 2282940); settings: HepG2 ERE cis-reporter, Attagene RNA transcript; actives raise or lower the signal
Procedure, shortened: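 Transient MRTU transfection of human HepG2; cis-element promoters; 24 h dosing; total RNA → RT (oligo dT) → PCR → 6-FAM primer extension → HpaI digest → CE fluorescence. Bidirectional fit, DMSO baseline.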

Measured: AC50

Chain of CCAAT/enhancer-binding protein beta (Homo sapiens) (P17676 whole entry, looked up): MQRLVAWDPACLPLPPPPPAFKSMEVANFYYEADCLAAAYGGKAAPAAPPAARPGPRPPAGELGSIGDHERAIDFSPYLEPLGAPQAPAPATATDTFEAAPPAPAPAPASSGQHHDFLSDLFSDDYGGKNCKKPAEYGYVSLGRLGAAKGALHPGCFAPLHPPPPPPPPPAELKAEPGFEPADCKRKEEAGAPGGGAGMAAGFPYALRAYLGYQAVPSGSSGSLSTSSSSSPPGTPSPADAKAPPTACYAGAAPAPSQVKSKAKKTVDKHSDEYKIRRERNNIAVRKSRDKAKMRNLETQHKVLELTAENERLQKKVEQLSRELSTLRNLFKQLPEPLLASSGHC
Chain of Transcription factor E2F1 (Homo sapiens) (Q01094 whole entry, looked up): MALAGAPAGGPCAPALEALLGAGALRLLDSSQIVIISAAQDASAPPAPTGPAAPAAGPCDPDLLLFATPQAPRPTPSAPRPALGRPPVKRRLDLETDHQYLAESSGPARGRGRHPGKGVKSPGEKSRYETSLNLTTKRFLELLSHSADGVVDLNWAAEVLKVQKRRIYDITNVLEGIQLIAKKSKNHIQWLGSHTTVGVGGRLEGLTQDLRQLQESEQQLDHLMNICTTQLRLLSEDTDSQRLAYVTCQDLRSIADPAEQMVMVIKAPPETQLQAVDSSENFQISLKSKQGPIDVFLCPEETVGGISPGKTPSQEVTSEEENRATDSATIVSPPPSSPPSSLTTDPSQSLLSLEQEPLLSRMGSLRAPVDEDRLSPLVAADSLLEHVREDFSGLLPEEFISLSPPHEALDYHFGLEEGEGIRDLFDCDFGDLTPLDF
Chain of Hepatocyte nuclear factor 3-beta (Homo sapiens) (Q9Y261 whole entry, looked up): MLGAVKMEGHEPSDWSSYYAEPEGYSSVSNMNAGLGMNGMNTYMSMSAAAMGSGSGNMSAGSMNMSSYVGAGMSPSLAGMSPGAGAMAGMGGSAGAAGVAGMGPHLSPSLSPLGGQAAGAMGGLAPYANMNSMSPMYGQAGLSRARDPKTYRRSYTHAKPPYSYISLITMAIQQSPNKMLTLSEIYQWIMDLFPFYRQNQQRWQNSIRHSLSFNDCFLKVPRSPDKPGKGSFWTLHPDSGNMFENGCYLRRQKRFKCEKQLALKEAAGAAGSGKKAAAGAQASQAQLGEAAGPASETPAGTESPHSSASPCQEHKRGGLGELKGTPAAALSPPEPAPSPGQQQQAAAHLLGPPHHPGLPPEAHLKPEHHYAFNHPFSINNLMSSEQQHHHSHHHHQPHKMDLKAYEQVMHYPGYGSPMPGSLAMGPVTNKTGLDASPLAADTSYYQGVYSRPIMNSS
Chain of Retinoic acid receptor alpha (Homo sapiens) (P10276 whole entry, looked up): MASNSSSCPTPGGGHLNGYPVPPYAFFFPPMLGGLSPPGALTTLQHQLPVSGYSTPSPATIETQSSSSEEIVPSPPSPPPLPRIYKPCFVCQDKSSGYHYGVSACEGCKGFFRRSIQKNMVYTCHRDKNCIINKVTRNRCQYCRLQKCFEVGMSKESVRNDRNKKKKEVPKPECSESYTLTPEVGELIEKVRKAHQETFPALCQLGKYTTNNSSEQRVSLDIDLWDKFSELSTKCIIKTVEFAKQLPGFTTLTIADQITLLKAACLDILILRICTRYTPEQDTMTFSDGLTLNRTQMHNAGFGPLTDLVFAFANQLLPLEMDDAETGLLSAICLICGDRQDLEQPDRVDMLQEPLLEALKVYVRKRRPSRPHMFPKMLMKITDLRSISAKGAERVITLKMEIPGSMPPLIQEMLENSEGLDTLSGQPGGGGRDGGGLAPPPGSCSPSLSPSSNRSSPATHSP

CCCCCCCCCCCCCCCCCC(=O)OCC(CC)CCCC (stereo unspecified)
not listed: [19]
inactive: all other assays above

CCCCO
not listed: [8] | [19]
inactive: all other assays above

CN(CCOc1ccc(CC2SC(=O)NC2=O)cc1)c1ccccn1 (stereo unspecified)
active: [19] 0.0823 µM
not listed: [6] | [8] | [9]
inactive: all other assays above

NCCOCCO
not listed: [8]
inactive: all other assays above

NNc1nc(-c2ccc(N)cc2)cs1
not listed: [8] | [9] | [15] | [16] | [17]
inactive: all other assays above

CCCCCCCCC=O
not listed: [5] | [8] | [19]
inactive: all other assays above

COc1c(Cl)c(Cl)c(Cl)c(Cl)c1Cl
active: [3] 27.7 µM
not listed: [5] | [8] | [12] | [19]
inactive: all other assays above

C=C(C)C(=O)O[C@H]1C[C@@H]2CC[C@@]1(C)C2(C)C
active: [3] 148 µM | [4] 26.7 µM | [9] 100 µM | [10] 147 µM | [19] 60.7 µM
not listed: [5] | [8]
inactive: all other assays above
